Data from PubChem BioAssay (NCI).
This is part of a sample that, as a whole, favours compounds with a hit. Of some 83,000 tested, about 20% had one in any assay.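 Step 1: grow cells in 96-well plates. Step 2: add test compound at a single concentration. Step 3: incubate 48 h. Step 4: record percent growth.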 Activity calls are given as the source filed them. The calls were made as follows: active = growth percent below 10; inactive = the rest.

Assays:
Experiment in all cases: NCI-60 one-dose screen, 48 h (100 = growth as untreated, 0 = no growth, -100 = all killed)
Conditions in all cases: 10 µM unless noted
[1] = system: NCI-H23 lung
[2] = system: NCI-H226 lung
[3] = system: NCI-H322M lung
[4] = system: HOP-62 NSCLC
[5] = system: NCI-H460 lung
[6] = system: HOP-92 NSCLC
[7] = system: NCI-H522 lung
[8] = system: A549/ATCC NSCLC
[9] = system: 786-0 renal
[10] = system: COLO 205 colon
[11] = system: DU-145 prostate
[12] = system: K-562 leukemia
[13] = system: MALME-3M melanoma
[14] = system: MDA-MB-231 breast
[15] = system: RXF 393 renal
[16] = system: SF-268 CNS
[17] = system: SF-295 CNS
[18] = system: SF-539 CNS
[19] = system: UACC-257 melanoma
[20] = system: M14 melanoma

Measured: growth

C/C(=N\O)C(=O)NCCCCCC(=O)Nc1ccccc1
inactive: [1] 99.2% | [2] 110% | [3] 103% | [4] 102% | [5] 111% | [6] 94.4% | [7] 91.1% | [8] 97% | [9] 94.4% | [10] 108% | [11] 114% | [12] 99.7% | [13] 98.9% | [14] 100% | [15] 121% | [16] 100% | [17] 101% | [18] 107% | [19] 98.6% | [20] 107%

CCc1ccc(CCC(=O)Nc2ncc(Cc3ccc(Cl)cc3)s2)o1
active: [5] 6.53% | [7] -3.33% | [15] -12.8% | [18] 2.47% | [20] 8.78%
inactive: [1] 54.9% | [2] 61.8% | [3] 52% | [4] 30.9% | [6] 69.8% | [8] 29.6% | [9] 41.2% | [10] 12.3% | [11] 14.4% | [12] 10.9% | [13] 46.4% | [14] 60.7% | [16] 58.4% | [17] 17% | [19] 56.6%

COc1ccc(-c2ccc(=O)oc2C#Cc2cc(OC)c(OC)c(OC)c2)cc1O
inactive: [1] 44.2% | [2] 51.7% | [3] 31.5% | [6] 51.4% | [8] 28.7% | [9] 11.8% | [10] 47.2% | [13] 48% | [14] 30.4% | [16] 20.5% | [19] 35.7%
active: [4] -28.1% | [5] -4.6% | [7] 4.45% | [11] -4.48% | [12] 0.484% | [15] -13.2% | [17] -20.6% | [18] -28.7% | [20] -44.5%

COc1cc(C(=O)/C=C/c2ccc(N3CCN(C)CC3)cc2)cc(OC)c1OC
inactive: [1] 90% | [2] 101% | [3] 89.7% | [4] 91.4% | [5] 100% | [6] 98.5% | [7] 77.7% | [8] 101% | [9] 106% | [10] 91.3% | [11] 104% | [13] 86.3% | [14] 92% | [15] 107% | [16] 97.9% | [17] 95.2% | [18] 96.7% | [19] 99.3% | [20] 94.8%
active: [12] 2.23%

Cn1c(/C=C/[N+](=O)[O-])cc2ccccc21
inactive: [3] 105% | [4] 76.7% | [5] 62.7% | [6] 84% | [7] 70.5% | [8] 48% | [9] 75.7% | [10] 12.5% | [13] 91.4% | [14] 63% | [16] 93.4% | [17] 40.4%
active: [1] -24.5% | [2] 4.78% | [11] -8.11% | [12] 7.24% | [15] -97.1% | [18] -53.4% | [19] -5.1% | [20] -70.1%

COc1ccc(Cc2nnc(Nc3nc4ccccc4s3)s2)cc1
inactive: [1] 93% | [2] 98.3% | [3] 89.1% | [4] 108% | [5] 102% | [6] 85% | [7] 100% | [8] 99.4% | [9] 98.1% | [10] 111% | [11] 109% | [12] 64.8% | [13] 100% | [14] 98% | [15] 97.8% | [16] 103% | [17] 92.9% | [18] 93.9% | [19] 99.9% | [20] 102%

Cn1cc(-c2nc(-c3c[nH]c4ccncc34)cs2)c2cc(Br)ccc21
active: [1] -64.2% | [2] 0.662% | [3] -93.1% | [4] -69.7% | [5] -71.4% | [6] -91.9% | [7] -70.8% | [8] -70.3% | [9] -78.5% | [10] -71.1% | [11] -95.9% | [12] -54.2% | [13] -79.2% | [14] -80.7% | [15] -94.4% | [16] -73.7% | [17] -78% | [18] -98% | [19] -46.4% | [20] -74.2%

C[C@@H]1O[C@@H](O[C@@H]2C[C@H](c3ccc4c(c3O)C(=O)C3=C(C4=O)[C@@]4(O)C(=O)C[C@](C)(O)C[C@@]4(O)C=C3)O[C@H](C)[C@H]2O)C[C@H](O)[C@@H]1O
inactive: [1] 93.2% | [2] 101% | [3] 108% | [4] 107% | [5] 98.5% | [6] 120% | [7] 82.8% | [8] 94.7% | [9] 101% | [10] 96.9% | [11] 104% | [12] 91.3% | [13] 90.7% | [14] 102% | [15] 106% | [16] 91.1% | [17] 108% | [18] 101% | [19] 101% | [20] 98.4%

COc1cc(Nc2ncccc2NC(=O)c2cn(Cc3cccc(Oc4ccccc4)c3)nn2)cc(OC)c1
inactive: [1] 83.8% | [2] 83% | [3] 85.5% | [4] 99.7% | [5] 102% | [6] 98.4% | [7] 81% | [8] 86% | [9] 87.2% | [10] 86.5% | [11] 86.2% | [12] 45.4% | [13] 92.3% | [14] 66% | [15] 74.6% | [16] 73.8% | [17] 93.4% | [18] 93% | [19] 104% | [20] 67.6%

C[C@H]1[C@H](C)CC[C@]2(C(=O)O)CC[C@]3(C)C(=CC[C@@H]4[C@@]5(C)C[C@@H](Cc6cn([C@@H]7O[C@H](CO)[C@@H](O)[C@H](O)[C@H]7O)nn6)[C@H](O)C(C)(C)[C@@H]5CC[C@]43C)[C@H]12
inactive: [1] 97.7% | [2] 94.3% | [3] 102% | [4] 88.9% | [5] 107% | [6] 95.6% | [7] 103% | [8] 89% | [9] 94.6% | [10] 105% | [11] 105% | [12] 95.4% | [13] 108% | [14] 102% | [15] 118% | [16] 103% | [17] 98.8% | [18] 109% | [19] 90.2% | [20] 93.9%

Nc1n[nH]c2ccc([C@@H]3Nc4cc5[nH]ncc5cc4[C@H]4C5CCC(C5)[C@@H]34)cc12 (stereo not given in full)
active: [5] 7.16% | [10] -11.9% | [15] -2.95% | [18] -11.3% | [20] -3.7%
inactive: [1] 27.3% | [2] 15% | [3] 43% | [4] 46.9% | [6] 58.2% | [7] 13.9% | [8] 24.6% | [9] 28.3% | [11] 21.2% | [12] 10.6% | [13] 46.9% | [14] 12.7% | [16] 45.4% | [17] 11.8% | [19] 67.4%

C=C1C(=O)O[C@H]2[C@H]1CC/C(COC(=O)NCc1ccc(Cn3c(=O)sn(-c4ccc(OC)cc4)c3=O)cc1)=C\CC[C@@]1(C)O[C@@H]21
active: [6] -1.01% | [7] -65.4% | [10] -51.2% | [12] -3.73% | [13] -3.77%
inactive: [1] 88.2% | [2] 94.8% | [3] 97.7% | [4] 98.9% | [5] 95.2% | [8] 97.7% | [9] 50.9% | [11] 27% | [14] 47.7% | [15] 42.3% | [16] 86.5% | [17] 97.7% | [18] 82.1% | [19] 65.3% | [20] 25.7%

CCCCCCCCCCCCCCCCOC(=O)c1c(C)[nH]c(/C=C2\N=C(c3ccc[nH]3)C=C2OC)c1C
active: [2] 6.67% | [6] -12.6% | [20] -17.1%
inactive: [1] 48.8% | [3] 82.7% | [4] 54.2% | [5] 13.3% | [7] 27.1% | [8] 11% | [9] 11.3% | [10] 33.6% | [11] 49.3% | [12] 38.3% | [13] 68.4% | [14] 46.6% | [15] 32% | [16] 69.6% | [17] 68.7% | [18] 63.6% | [19] 86.1%

COc1cc2nc(Nc3cccc(F)c3)nc(Nc3cc(C)[nH]n3)c2cc1OC
active: [1] -71.2% [20 µM] | [2] -49.4% [20 µM] | [3] -100% [20 µM] | [4] -53.2% [20 µM] | [5] -69.7% [20 µM] | [6] -88.9% [20 µM] | [7] -42% [20 µM] | [8] -55% [20 µM] | [9] -81.8% [20 µM] | [10] -60.9% [20 µM] | [11] -94.7% [20 µM] | [12] -31.1% [20 µM] | [13] -98.1% [20 µM] | [14] -98.6% [20 µM] | [15] -88.7% [20 µM] | [16] -69.9% [20 µM] | [17] -92.1% [20 µM] | [18] -100% [20 µM] | [19] -62.4% [20 µM] | [20] -91.4% [20 µM]

COc1ccc(-c2cc(C(=O)N3N=C(c4ccc(N)cc4)CC3c3ccccc3)c3ccccc3n2)cc1 (stereo not given)
active: [17] 6.86%
inactive: [1] 56.7% | [2] 77.3% | [3] 47.1% | [4] 30.6% | [5] 18.2% | [6] 34.5% | [7] 23.7% | [8] 39.4% | [9] 37.3% | [10] 10.8% | [11] 21.8% | [12] 19.8% | [13] 54.6% | [14] 62.9% | [15] 51.1% | [16] 51.5% | [18] 13.4% | [19] 47.2% | [20] 17.2%
